Bioassay records deposited in PubChem by National Center for Advancing Translational Sciences (NCATS).
Hits are enriched below; roughly 19% of the tested compounds scored in any of these assays.
HT1080 IDH1KD tx – toxicity to HT-1080 IDH1 knockdown cells (counter line). HT-1080 IDH1 knockdown viability, ATP luminescence, 48 h. Potency, µM (series often up to 46.1 µM), inactives show top-dose activity, negative = toxicity, hits mostly cytotoxic. 2% of 360,000 active. AID 686971;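 further: potency means the concentration at half of the fitted maximal effect; 0% = DMSO wells and -100% = cell-free medium wells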
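Knockdown cells (IDH1KD HT-1080) received compounds 2 h after plating at 750 cells/well and were kept 48 h at 37 °C in 5% FBS RPMI. A CellTiter-Glo luminescence read gave % activity for curve fitting.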
HT1080NT lethal – kills 2HG-producing HT-1080-NT fibrosarcoma cells; HT-1080-NT fibrosarcoma viability, CellTiter-Glo ATP luminescence, 48 h; Potency, µM (highest dose often 46.1 µM), for inactives: at the highest dose activity, negative = less viability, most hits filed as cytotoxic; 1.6% of 360,000 active;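 further: NT is the 2HG producing partner of a matched IDH1 knockdown line; potency means the concentration at half of the fitted maximal effect; 0% = DMSO-treated cells and -100% = media-only wells without cells; nearly all actives have a fitted effect of over 55% in size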
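Compounds were tested in concentration-response format on HT-1080-NT cells for 48 hours at 37 degrees C. Cell viability came from CellTiter-Glo luminescence; curves were classified by r2, response magnitude and activity.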
IL1B secr inh – inflammasome signaling inhibition, IL-1 beta readout; THP-1 LPS/ATP IL-1B secretion, AlphaLISA, 16 h; active compounds read low; activity change, % at 57.5 µM; 4.7% of 360,000 active; in the data active means activity change below about -50%; inconclusive means mostly about -30% to -49%
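THP-1 cells pretreated 1 hr with compounds (up to 57.5 uM final), then stimulated with LPS (250 ng/mL final) plus ATP (1.25 mM final); secreted IL-1B measured by AlphaLISA after 16 hr, decreased signal indicating inhibition.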
DT40 TDP1 CPT – DT40-hTDP1 cell growth loss with CPT; chicken DT40 Tdp1-/-;hTDP1 cells + 20 nM CPT, ATP luminescence, 48 h; Potency, µM (series often up to 46.2 µM), inactives show at the highest dose activity change, negative = growth inhibition, actives largely listed as inhibitors; 12% of 420,000 active; AID 686979; further: potency means the concentration at half of the fitted maximal effect; nearly all actives have a fitted effect of over 55% in size
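Chicken DT40 Tdp1-/- cells stably complemented with human TDP1 were seeded at 400 cells/well in medium containing 20 nM camptothecin, exposed to pin-transferred compounds, and grown at 37 °C for at least 48 hr. Viability was read as ATP luminescence.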
TDP1 cell noCPT – qHTS for Inhibitors of human tyrosyl-DNA phosphodiesterase 1 (TDP1): qHTS in cells in absence of CPT; Potency, µM (doses to about 46.2 µM), inactives show at the highest dose activity change, negative = growth inhibition, most hits filed as inhibitors; 15% of 420,000 active; DT40 Tdp1-/- hTDP1 cells, no CPT, ATP luminescence, 48 h; further: potency means the concentration at half of the fitted maximal effect; nearly all actives have a fitted effect of over 55% in size
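Camptothecin absent (DMSO only). Human TDP1-complemented DT40 knockout cells, 400 cells/well, 37 °C for minimum 48 hr; ATP measured via CellTiter-Glo, 30 min dark incubation, luminescence.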
An asterisk follows results filed as active; ? = inconclusive; nt = no result given; [ ] = remark or other dose. Unless noted, the call rests on the fitted dose curve; in most records, active means well fitted curve in the direction sought with a large enough effect; inconclusive means small, poorly fitted or top-dose-only effect, or another doubt; inactive means no such curve, though single readings can be large; an effect the other way counts as inactive or inconclusive. Unless noted, on the % scale 0 is the no-effect control and ±100 the full control effect.

SMILES	HT1080 IDH1KD tx	HT1080NT lethal	IL1B secr inh	DT40 TDP1 CPT	TDP1 cell noCPT
CN(C)c1ncc2nc(-c3ccccc3)c(=O)n(CCC#N)c2n1	nt	nt	nt	-5.5%	-1.6%
Cc1nn(CC(=O)N(C)C)c(C)c1S(=O)(=O)N1CCOCC1	14.3%	1.7%[9.24 µM]	-1.0	9.4%	11.1%
Cc1cc2cc(CNC(=O)C(C)Oc3ccccc3)ccc2n1C (centres undefined)	11.6%	-0.3%	-7.5	?	?
S=C(Nc1ccccc1)c1ccccn1	-16.7%	?	-0.5	0.651µM*	0.92µM*
CN1CCN(c2ccc(NC(=O)c3ccc(-c4cccc([N+](=O)[O-])c4)o3)cc2)CC1	?	?	-54.8*	1.3%	?
Cc1ccc(S(=O)(=O)N2CCN(C(=O)c3cc(-c4cccs4)nn3-c3ccccc3)CC2)cc1	-0.2%	-0.5%	0.0	13µM*	18.4µM*
CCn1nnc(NC(=O)c2ccco2)n1	-1.1%	5.7%	-9.4	0.4%	-2.6%
CCOc1ccc(OCC)c(NC(=O)CCCN2C(=S)NC(C)(C)CC2C)c1 (centres undefined)	-0.6%	13.2%	-10.3	16.4µM*	16.4µM*
CCOC(=O)N1CCC(N(C(=O)Nc2ccccc2)C(C)CC)CC1 (centres undefined)	2.5%	-0.1%	4.8	?	?
CCCN1CNc2c(c(=O)[nH]c(=S)n2CCc2cccc(OC)c2)C1	3.5%	11.0%	nt	-5.0%	?
CC(=O)Oc1cc2c(cc1Cl)C1(CC(c3ccccc3Cl)O2)CC(C)(C)NC(=S)N1 (centres undefined)	23.1µM*	16.4µM*	-23.5	3.26µM*	2.59µM*
CCOC(=O)c1ccc(S(=O)(=O)N2CCN(CC(O)COc3cccc(C(C)=O)c3)CC2)cc1 (centres undefined)	-4.5%	-7.4%	-77.6*	-10.0%	-5.5%
CC(C)(C)c1ccc(C(=O)Oc2ccc3c(c2)OCC3=O)cc1	-1.4%	-10.2%	12.5	-23.6%	-19.7%
Cc1ccc(NC2CCCN(C(=O)CCN3CCCCO3)C2)cc1C (centres undefined)	5.1%	2.2%	0.0	20.8%	-16.7%
CCOc1ccccc1OCCC(=O)N1CCN(S(=O)(=O)c2ccccc2[N+](=O)[O-])CC1	-27.9%	-1.6%[9.24 µM]	?	?	?
CN(Cc1ccccc1)C(=O)CNC(=O)C12CC3CC(CC(C3)C1)C2	-3.0%	-3.8%	9.3	-19.4%	-13.3%
Cc1cccc(N2CCN(C(=O)C3CCN(S(=O)(=O)c4cccc5nsnc45)CC3)CC2C)c1 (centres undefined)	-4.3%	-2.2%	11.9	23.1µM*	20.6µM*
Clc1cc(Cl)c(OCC#CI)cc1Cl	nt	nt	nt	1.68µM*	1.88µM*
c1cc2cc(CNc3nc(NCC4CC4)nc4ccsc34)ccc2o1	13µM*	?	-78.1*	16.4µM*	?
COc1ccc(CN(C)C(=O)C(Cc2ccccc2)NC(=O)c2ccccc2)c(OC)c1 (centres undefined)	-0.8%	-5.3%	-24.4	?	20.6µM*
CC(C)C(N)c1csc(Nc2ccc(C(=O)N(C)Cc3ccccc3)cn2)n1 (centres undefined)	14.6µM*	14.6µM*	0.0	?	?
COc1cccc(CN(C)C(=O)CCN(c2ccccc2)S(=O)(=O)c2ccc(C)cc2)c1OC	-19.5%	-15.4%	-10.4	25.9µM*	16.4µM*
CCOC(=O)C1=C(C)C(c2ccc(OC)cc2)NC(=O)N1 (centres undefined)	-3.1%	2.2%	8.1	2.3%	-15.1%
COc1ccc(COC(=O)c2[nH]c3c(c2C)C(=O)CC(c2ccc(OC)c(OC)c2)C3)cc1 (centres undefined)	nt	nt	nt	9.2µM*	6.51µM*
CCc1nc2c(c(=O)[nH]1)C1(CCCC1)Cc1ccccc1-2	9.6%	-3.8%	-7.5	-15.1%	-19.8%
O=C(NCC1Cc2cccc(-c3ncccn3)c2O1)C1CCOC1 (centres undefined)	nt	nt	nt	9.9%[9.04 µM]	-6.2%
C=CCNC(=S)NNC(=O)c1ccc(=O)n(Cc2ccc(Cl)cc2Cl)c1	-3.1%	-14.8%	41.0	-15.4%	?
COc1ccc(-c2nc3ccccc3n2Cc2ccc(Cl)cc2)cc1	nt	nt	nt	20.6µM*	20.6µM*
